These results are taken from PubChem BioAssay.

The AC50 is the concentration giving half of the maximal activity seen. One may read the viability as the share of living cells, or the viability signal relative to a control. In general, IC50 refers to the concentration needed to halve the response being measured.

Records with an inconclusive call do not appear. Calls of active or inactive are those of the source. Unless noted, the limit is not given here; nearly all actives have AC50 up to about 26 µM.

The nature of assay [1]: growth inhibition of DIPG glioma cells, dose response, cell-based, SU-DIPG-XVII, MIPE5.0, CellTiter-Glo, qHTS (AID 1347060).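 As to AC50: cells exposed to compound for 48 hours before viability readout.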 As to conditions: SU-DIPG-XVII viability, CellTiter-Glo ATP luminescence. (In ATP-based viability assays light output follows the ATP content of the culture.)
Assay [2] is described as follows: SU-DIPG-VI glioma cell viability, MIPE4.0 library, CellTiter-Glo luminescence, qHTS (AID 1347066; cut-off not given, nearly all actives have AC50 up to about 30 µM;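 also: cells exposed to compound for 48 hours before readout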). The following applies: CellTiter-Glo ATP luminescence.
A short description of assay [3]: SU-DIPG-XXV glioma cell viability, MIPE5.0 library, qHTS (AID 1347068; cut-off not given, nearly all actives have IC50 up to about 30 µM;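 as to IC50: cells exposed to compound for 48 hours before viability readout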). In general terms: Quantitative high-throughput screening tests each substance at several concentrations.
A short description of assay [4]: JHH-DIPG-1 glioma cell viability, MIPE5.0 library, CellTiter-Glo luminescence, qHTS (AID 1347067).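 Also: cells exposed to compound for 48 hours before readout.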 The following applies: JHH-DIPG-1 glioma viability, CellTiter-Glo ATP luminescence.
The nature of assay [5]: liver-stage malaria parasite growth inhibition, primary screen, cell-based, HepG2, luciferase luminescence, HepG2 viability (AID 624349; in the data active = parasite load remaining mostly below about 12%, no sharp cut-off; inactive = mostly above about 10%;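 also: 100% = mean of DMSO negative control wells on the same plate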). As to conditions: P. berghei liver stage in HepG2, luciferase luminescence, concentration not given here; parasite load remaining: stronger effect = lower value; viability: measured here: HepG2 viability without parasites.
Assay [6] can be described thus: viability loss in pontine glioma line – cell-based, SU-DIPG-XXV, MIPE5.0, CellTiter-Glo, qHTS, dose response (AID 1347065).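 Also: cells exposed to compound for 48 hours before ATP readout.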 As to conditions: CellTiter-Glo ATP luminescence.
Assay [7] is described as follows: sensitizers of A549 cells to miR-34 induction, primary screen, imaging, A549 dox-inducible miR-34, nuclei and caspase counts (AID 1347080;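 active = compounds whose cell count with miR-34 switched on is under 0.7 times the count with it off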). As to conditions: A549 miR-34 inducible, Hoechst nuclei count, 48 h.
The nature of assay [8]: survival rescue of mitochondrial mutant cells in low glucose, primary screen, MELAS cybrids, Rieske KO mouse fibroblasts, CellTiter-Glo (AID 1508586;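 active = mean z-score across replicates of 1.96 or higher in either the MELAS or the Rieske mutant cell line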;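 also: z relative to plate mean and SD of compound and empty wells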).
The mark [9] stands for this setting: stronger effect = lower value, cell number ratio, induced over uninduced.
Setting [10] is: measured here: relative caspase fold change +Dox/-Dox.
[11] abbreviates: measured here: total cells with miR-34 induction, stronger effect = lower value.
[12] abbreviates: measured here: total cells without miR-34 induction.
Setting [13] is: MELAS cybrid survival, CellTiter-Glo 48 h, stronger effect = higher value.
Setting [14] is: Rieske KO mouse fibroblast survival, CellTiter-Glo 72 h.

With `CCCC1OC2C[C@H]3[C@@H]4CCC5=CC(=O)C=C[C@]5(C)[C@H]4C(O)C[C@]3(C)[C@]2(C(=O)CO)O1` (stereo partly specified), the result in assay [1], in assay [2] and in assay [3] was inactive.

In the case of `O=C(NO)C1(CS(=O)(=O)c2ccc(Oc3ccc(Cl)cc3)cc2)CCOCC1`, the outcome in assay [1] and in assay [3] was inactive. Moreover, the AC50 in assay [4] was 3.72 µM (active).

On to `COc1ccc(CNc2nc(N(CCO)CCO)nc3c2ncn3C(C)C)cc1`, for which, in assay [5], the parasite load remaining was 40.6% (inactive). This compound had a viability in assay [5] of 84%. For the same compound, the AC50 in assay [1] was 7.42 µM (active); in assay [6], 10.5 µM (active); in assay [4], 5.25 µM (active). For the same compound, in assay [3], the IC50 is 11.8 µM (active).

For the compound `CN(C)c1ccc(Nc2nc(N)n(C(=O)c3c(F)cccc3F)n2)cc1`, the AC50 in assay [1] is 8.33 µM (active); in assay [6], 5.25 µM (active). The IC50 in assay [3] was 14.8 µM (active).

For the compound `Nc1ncnc2c1C(=O)N(c1ccc(C3CCC(CC(=O)O)CC3)cc1)CCO2` (stereo unspecified), the compound was classed as inactive in assay [1], in assay [6], in assay [4] and in assay [3]. The fold change is 0.873 (inactive) in assay [7] (setting [9]) and 0.72 in assay [7] (setting [10]). Also, the cell count in assay [7] (setting [11]) was found to be 8200; in assay [7] (setting [12]), 9390. The z-score in assay [8] (setting [13]) is -0.311 (inactive); in assay [8] (setting [14]), -0.473.

For `CCCOc1ccn2c(C(C)=O)cc(-c3ccccc3S(C)(=O)=O)c2c1`, the call in assay [1], in assay [6] and in assay [3] was inactive.

With `Cc1cc(OCc2nnc(SC3CCCC3)n2-c2cccnc2)ccc1-c1ccc(S(C)(=O)=O)cc1`, the AC50 in assay [1] was 8.33 µM (active); in assay [6] it was 8.33 µM (active); in assay [4] it was 2.09 µM (active). The compound was classed as inactive in assay [3]. Moreover, the values for the fold change in assay [7] (setting [9]) and in assay [7] (setting [10]) were 0.88 (inactive) and 0.499, respectively. Also, the cell count is 1100 in assay [7] (setting [11]) and 1250 in assay [7] (setting [12]). Moreover, the values for the z-score in assay [8] (setting [13]) and in assay [8] (setting [14]) were 0.698 (inactive) and -0.0239, respectively.

In the case of `CCNCCS(=O)(=O)NC[C@@]1(c2ccccc2)SC(NC(=O)C(C)(C)C)=NN1C(=O)C(C)(C)C`, the values for the concentration at half-maximal activity (AC50) in assay [1] and in assay [6] were 0.00742 µM (active) and 0.00468 µM (active), respectively. Also, the IC50 in assay [3] was 0.00296 µM (active).
